From the supplement of paper PMC12494721
Structures can show the parent of a compound that is named as a salt.

These molecules were tested on Ruminococcus gnavus DSM 108212 (assay: fold change of 2-Phenylethylamine concentration vs plate DMSO controls (fold change (ratio)); higher = more amine produced, active = hit call of the paper (significant change in both replicates, either direction)). Settings: incubation time: 27 h, anaerobic, 37 °C;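 for the amine columns active = adjusted P below 0.05 in both replicates with a change the same way and a mean fold change under 0.8 or over 1.25; inactive = the rest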.
How it was run: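 Using LC–triple-quadrupole MS with dynamic MRM, amines were quantified against external calibration curves and corrected for drift within each batch. Samples were whole anaerobic mGAM cultures of four gut strains, grown 27 h at 37 °C from OD 0.1 before 1:1 dilution, extracted with cold acetonitrile/methanol containing 0.1% formic acid and centrifuged. Compounds were present at 20 µM final (sweeteners at 50 µM final). The numbers are fold changes versus plate DMSO controls, each the mean of 2 biological replicates.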

Structure (SMILES)	fold change of 2-Phenylethylamine concentration
CCOc1ccc(NC(C)=O)cc1 [Phenacetin] (20 µM)	0.992 (inactive)
CC(C)C(=O)Nc1ccc([N+](=O)[O-])c(C(F)(F)F)c1 [Flutamide] (20 µM)	1.02 (inactive)
Cc1ccc2c([nH]c(=O)c3c(=O)cc(C(=O)OCCC(C)C)oc32)c1C [Repirinast] (20 µM)	0.964 (inactive)
CCCCc1oc2ccccc2c1C(=O)c1cc(I)c(OCCN(CC)CC)c(I)c1 [Amiodarone hydrochloride] (20 µM)	0.89 (inactive)
NCc1ccc(S(N)(=O)=O)cc1 [Mafenide hydrochloride] (20 µM)	0.755 (inactive)
CC[C@@H](CO)NCCN[C@@H](CC)CO [Ethambutol dihydrochloride] (20 µM)	1.09 (inactive)
Nc1c2ccccc2nc2ccccc12 [Aminacrine] (20 µM)	0.947 (inactive)
CC(C(=O)O)c1cccc(C(=O)c2ccccc2)c1 (configuration not stated) [Ketoprofen] (20 µM)	1.12 (inactive)
CCOC(=O)[C@H](CCc1ccccc1)N[C@H]1CS[C@H](c2cccs2)CN(CC(=O)O)C1=O [Temocapril hydrochloride] (20 µM)	1.01 (inactive)
CC(COc1ccccc1)N(CCCl)Cc1ccccc1 (configuration not stated) [Phenoxybenzamine hydrochloride] (20 µM)	1.05 (inactive)
CC1(C)OC(=O)NC1=O [Dimethadione] (20 µM)	0.853 (inactive)
c1cnc(N2CCN(Cc3ccc4c(c3)OCO4)CC2)nc1 [Piribedil] (20 µM)	0.991 (inactive)
O=c1[nH]c(=O)n(C2CCCO2)cc1F (configuration not stated) [Tegafur] (20 µM)	1.03 (inactive)
Nc1ccc(S(=O)(=O)Nc2ncccn2)cc1 [Sulfadiazine] (20 µM)	1.02 (inactive)
Cc1onc(-c2c(Cl)cccc2Cl)c1C(=O)N[C@@H]1C(=O)N2[C@@H]1SC(C)(C)[C@@H]2C(=O)O [Dicloxacillin sodium salt hydrate] (20 µM)	0.0548 (active)
CN(C)CCC=C1c2ccccc2C=Cc2ccccc21 [Cyclobenzaprine hydrochloride] (20 µM)	0.921 (inactive)
C#C[C@]1(O)CC[C@H]2[C@@H]3CCc4cc(O)ccc4[C@H]3CC[C@@]21C [Ethinylestradiol] (20 µM)	0.936 (inactive)
CN1CC(O)c2cc(N=NC(N)=O)c(O)cc21 (configuration not stated) [Carbazochrome] (20 µM)	1.34 (inactive)
C[C@@H](O[C@H]1OCCN(Cc2n[nH]c(=O)[nH]2)[C@H]1c1ccc(F)cc1)c1cc(C(F)(F)F)cc(C(F)(F)F)c1 [Aprepitant] (20 µM)	0.791 (inactive)
CCOC(=O)c1c(N)sc2c1CCN(Cc1ccccc1)C2 [Tinoridine hydrochloride] (20 µM)	0.875 (inactive)
C/C(=C1\CCOC(=O)S1)N(C=O)Cc1cnc(C)nc1N [Cycotiamine] (20 µM)	1.06 (inactive)
CCN1CCN(C(=O)N[C@@H](C(=O)N[C@@H]2C(=O)N3[C@@H]2SC(C)(C)[C@@H]3C(=O)O)c2ccccc2)C(=O)C1=O [Piperacillin sodium salt] (20 µM)	0.0313 (active)
CN1CCN2c3ccccc3Cc3ccccc3C2C1 (configuration not stated) [Mianserine hydrochloride] (20 µM)	1.03 (inactive)
O=C(Oc1cccc2cccnc12)c1ccccc1 [Benzoxiquine] (20 µM)	1.07 (inactive)
Cc1cc(=O)n(-c2ccccc2)n1C [Antipyrine] (20 µM)	1.02 (inactive)
O=C1c2cccc(O)c2C(=O)c2c(O)cccc21 [Danthron] (20 µM)	0.965 (inactive)
Cc1c(Nc2ncccc2C(=O)O)cccc1C(F)(F)F [Flunixin meglumine] (20 µM)	1.02 (inactive)
